# Source: PubChem BioAssay AID430 (Sanford-Burnham Center for Chemical Genomics, 2006)
# Out of some 63,000 compounds screened, about 1,100 (1.7%) were called active. This is one part of a sample in which actives are shown more often than they occur. Results with a measured potency or affinity are listed apart. A number with no mark means an inactive call. Cut-off read from the data, not from the text of the source: active = cytotoxicity above about 50%; inactive = the rest.
# Assay: HPDE-C7 pancreatic duct cell viability loss – fluorescence, HTS (AID 430);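 note: cells exposed to compound for 48 hours before viability readout; 0% = vehicle and 100% = reference cytotoxic drug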
# Details: HPDE-C7 pancreatic duct cells viability, at 10 µM, hits give high values
row,SMILES,cytotoxicity
1,Cc1ccc(N2C(N)=NC(N)=NC23CCCC3)c(C)c1,-2.3%
2,O=C(CN1CCCC1)N1c2ccccc2Sc2ccccc21,-13.6%
3,CC(C)c1nc2oc3c(NCC4CCCO4)ncnc3c2c2c1CCC2 (configuration not stated),114% (active)
4,Cc1cc(Cl)ccc1OCCCC(N)=O,-4.7%
5,CC(C)CCOCC1CC2(CC(C)(c3csc(N)n3)OC2=O)C(=O)O1 (configuration not stated),-2.2%
6,COc1ccc(-c2cc(C(F)(F)F)nc(SCCC(=O)NCc3ccco3)n2)cc1,-3.2%
7,CC(=O)Nc1cccc(NC(=O)CSc2ncc(-c3ccc(Cl)cc3)n2Cc2ccco2)c1,64% (active)
8,Cc1noc(C)c1COC(=O)c1ccc2c(c1)OCCO2,4.3%
9,CC(C)c1nnc(NC(=O)CSc2nc3ccccc3s2)s1,-8.4%
10,Cc1ccc(-c2cc(-c3ccc(Cl)cc3)c(C#N)c(N)n2)o1,64.4% (active)
11,COc1cccc(N2CCN(C3CC(=O)N(c4ccc(Cl)c(Cl)c4)C3=O)CC2)c1 (configuration not stated),1.1%
12,C=CCn1c(=O)c(C(=O)Nc2nnc(C)s2)c(O)c2ccccc21,7.8%
13,CC1CCCCN1C(=O)c1cnn2c(C(F)(F)F)cc(-c3ccco3)nc12 (configuration not stated),-7.7%
14,c1ccc2c(c1)CCN(c1ncnc3nc[nH]c13)C2,-4.2%
15,CC1Cc2ccccc2N1C(=O)Cn1nnc(-c2ccccc2NC(=O)C2CCC2)n1 (configuration not stated),-11.1%
16,C=CCOc1nc2c(c(=O)n(C)c(=O)n2C)n1Cc1ccc(Cl)cc1Cl,-22.3%
17,Cc1ccc(-n2ncc3c(NCc4ccco4)ncnc32)c(C)c1,-6.7%
18,O=C(Nc1ccc(C(F)(F)F)cc1Cl)c1ccc(Cn2cc(Br)cn2)o1,63.2% (active)
19,CSC1=C(C#N)C(c2ccc(C)s2)CC(=O)N1 (configuration not stated),-8.2%
20,c1nc(NCCN2CCOCC2)c2sc3nc(N4CCOCC4)c4c(c3c2n1)CCC4,16.6%
21,O=C(O)C1C2C=CC3(CN(Cc4ccncc4)C(=O)C13)O2 (configuration not stated),-13.4%
22,Cc1ccc2c(COn3nnc4ccc(S(=O)(=O)N(C)C)cc43)cc(=O)oc2c1C,-2.2%
23,CCn1c(C(C)NC(=O)c2ccc(OC)c(OC)c2)nc2ccccc21 (configuration not stated),5.7%
24,Cc1ccc(S(=O)(=O)c2c(C)nn(C(C)(C)C)c2OC(=O)c2ccco2)cc1,14.5%
25,COC(=O)Nc1ccc(S(=O)(=O)N2CCCc3ccccc32)cc1,56.8% (active)
26,Cn1c(SCc2c(F)cccc2Cl)nnc1-c1cccs1,-2.8%

row,SMILES,cytotoxicity
1,CC1C(=O)CCC1(C(=O)O)c1ccccc1 (configuration not stated),9.4%
2,CCOc1ccccc1-n1nnnc1SCC(=O)Nc1cc2oc3ccccc3c2cc1OC,43.6%
3,CCC(CC)C(=O)Nc1nnc(-c2cccs2)s1,5%
4,Cc1cccc(Nc2ccccc2C(=O)O)c1C,3.8%
5,COC(=O)c1[nH]c2c(c1C)C(=O)CC(c1ccccc1)C2 (configuration not stated),45.6%
6,COc1cccc(-c2nnc3sc(-c4ccco4)nn23)c1,58% (active)
7,N#Cc1c(NCCCO)nc(-c2ccccc2)c2c1CCCC2,38.6%
8,N=c1cc(C2(O)CCCCC2)n2c(nc3ccccc32)s1,51.1% (active)
9,O=C(NCC1CCCO1)c1sc(=S)n2c1[nH]c(=O)c1ccc(C(=O)N3CCCCC3)cc12 (configuration not stated),-5.8%
10,COc1ccccc1NC(=O)c1ccc(-c2ccccc2F)o1,-0.2%
11,COC(=O)/C(=C1/Oc2cc3c(cc2S1)OCO3)C(F)(F)F,-28.2%
12,CCOC(=O)C1CCCN(C(=O)c2cn(CC)c3ccc(S(=O)(=O)N4CCCC4)cc3c2=O)C1 (configuration not stated),-6.2%
13,Cc1ccccc1-c1noc(-c2cccs2)n1,-7.3%
14,CCOC(=O)c1sc(NC(=O)CSc2nnnn2-c2ccccc2)nc1C,-4.9%
15,Cc1[nH]c2ccccc2c1NC(=O)CN1CCN(c2cccc(C(F)(F)F)c2)CC1,62.1% (active)
16,CCOC(=O)c1[nH]c(C)c(C(=O)Nc2ccc(C)c(Cl)c2)c1C,-20.5%
17,Cc1nc2ccc(C(=O)c3ccccc3)cc2[nH]1,-13.6%
18,COC(=O)Cn1c2ccccc2c2nc(C)sc21,2.7%
19,COC(=O)COc1ccc(S(=O)(=O)NCCC2=CCCCC2)cc1,18.8%
20,CC1(C)CC(=O)C2=C(C1)N(c1cccc(O)c1)C1=C(C2)C(=O)CC(C)(C)C1,59.8% (active)
21,COc1ccc(C(=O)c2ccc(OC)c(N)c2)cc1N,78.9% (active)
22,O=C(CN1CCN(c2ccc(F)cc2)CC1)Nc1ccc(-n2cnnn2)cc1,16.2%
23,CCn1c2ccccc2c2cc(/C=N/n3cnnc3)ccc21,10.8%
24,COc1ccc(NC(=O)c2ocnc2C)cc1OC,-32.7%
25,OCCN1CCN(c2nc(-c3ccccc3)c3cc(Cl)ccc3n2)CC1,67.2% (active)
26,Cc1ccc(Cl)cc1N1CCN(Cc2nnnn2C2CCCCC2)CC1,-16%
